Measured values reported in PubChem BioAssay (EPA / NIEHS).
Several values for one entry are separate records, joined by “and”; a condition that tells them apart may be missing. Equal values may be shown once. Some structures have more than one record in an assay (separate samples or runs), and their calls can disagree. Activity calls are given as the source filed them. The calls were made as follows: active = hit-call score of the fitted dose curve at least 0.9, where 1 is the maximum; inactive = score below 0.9.

Read-out: not listed separately
Assay: BSK_3C_Vis: BioMAP Diversity Plus: 3C Assay for Morphology Visualization (AID 2283025);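 also: fitted both ways so gain or loss versus DMSO counts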;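 as to AC50: light microscopy image of cell morphology used as background control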
Settings: primary human endothelial cells (HUVEC)
Method in brief: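 Human umbilical vein endothelial cell morphology was inspected by light microscopy 24 h after chemical dosing; scored bidirectionally relative to DMSO.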

outcome, inactive:
CCC(C)c1ccccc1O (configuration not stated), CCCCCCCCCCCCCCC, O=C1NS(=O)(=O)c2ccccc21, C[C@]12CC[C@@H]3c4ccc(O)cc4CC[C@H]3[C@@H]1C[C@@H](O)[C@@H]2O, CCOC(=O)CN[C@@H](C(=O)N1CC[C@H]1C(=O)NCc1ccc(/C(N)=N/O)cc1)C1CCCCC1, CCCCC(CC)C(=O)OCCOCCOCCOCCOC(=O)C(CC)CCCC (configuration not stated), Clc1ccc(Nc2nnc(Cc3ccncc3)c3ccccc23)cc1, Cc1cccc2c1ccc1ccccc12, O=C(NO)c1ccccc1, CC[N+](CC)(CC)Cc1ccccc1, O=C(c1ccccc1)c1ccccc1, O=C(NCc1ncc(C(F)(F)F)cc1Cl)c1c(Cl)cccc1Cl, CCCCC=O, COCN(COC)c1nc(N(COC)COC)nc(N(COC)COC)n1, O=C1c2ccc(O)c(O)c2C(=O)c2c(O)ccc(O)c21, CN(Cc1cnc2nc(N)nc(N)c2n1)c1ccc(C(=O)N[C@@H](CCC(=O)O)C(=O)O)cc1, CS(=O)(=O)c1ccc([C@@H](CC2CCCC2)C(=O)Nc2cnccn2)cc1Cl, CC1=NN(c2ccccc2)C(=O)C1

AC50, active:
CC(C)(C)c1ccc(O)c(O)c1 8.8 µM, CN(C)c1ccc(C(=C2C=CC(=[N+](C)C)C=C2)c2ccccc2)cc1 0.00948 µM, O=C1OC2(c3ccccc31)c1cc(I)c(O)c(I)c1Oc1c2cc(I)c(O)c1I 22.5 µM, Cc1[nH]nc2c1N=C(c1ccccc1Cl)c1cc([N+](=O)[O-])ccc1N2 0.645 µM, N=C(N)c1ccc(OCCCCCOc2ccc(C(=N)N)cc2)cc1 8.61 µM, C=CC(C)(CCC=C(C)C)OC(C)=O (configuration not stated) 37.4 µM, CCCCCCCCCCCCCCCCCC[N+](C)(C)Cc1ccccc1 0.425 µM, OCCN1CN(CCO)CN(CCO)C1 14.9 µM, CCCCc1oc2ccccc2c1C(=O)c1cc(I)c(OCCN(CC)CC)c(I)c1 9.65 µM

Read-out: Pselectin, SELP (gene 6403)
Assay: BSK_4H_Pselectin: BioMAP Diversity Plus: 4H Assay for Pselectin Biomarker Activity (AID 2283026)
Settings: primary human endothelial cells (HUVEC); actives raise or lower the signal
Method in brief: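 Primary human umbilical vein endothelial cells were treated 24 h, and cell-surface P-selectin was then quantified by ELISA. Bidirectional fit versus DMSO; cytotoxicity checked in parallel cultures by SRB total-protein staining.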

outcome, inactive:
O=P(O)(O)CCC(F)(F)C(F)(F)C(F)(F)C(F)(F)C(F)(F)C(F)(F)C(F)(F)C(F)(F)F, CCC(C)c1ccccc1O (configuration not stated), CCCCCCCCCCCCCCC, O=C1NS(=O)(=O)c2ccccc21, C[C@]12CC[C@@H]3c4ccc(O)cc4CC[C@H]3[C@@H]1C[C@@H](O)[C@@H]2O, CCOC(=O)CN[C@@H](C(=O)N1CC[C@H]1C(=O)NCc1ccc(/C(N)=N/O)cc1)C1CCCCC1, CCCCC(CC)C(=O)OCCOCCOCCOCCOC(=O)C(CC)CCCC (configuration not stated), Clc1ccc(Nc2nnc(Cc3ccncc3)c3ccccc23)cc1, Cc1cccc2c1ccc1ccccc12, O=P(O)(O)CCC(F)(F)C(F)(F)C(F)(F)C(F)(F)C(F)(F)C(F)(F)F, O=S(=O)(O)C(F)(F)C(F)(F)C(F)(F)C(F)(F)C(F)(F)C(F)(F)C(F)(F)C(F)(F)C(F)(F)C(F)(F)F, O=C(NO)c1ccccc1, CC[N+](CC)(CC)Cc1ccccc1, O=C(c1ccccc1)c1ccccc1, OCC(F)(F)C(F)(F)C(F)(F)C(F)(F)C(F)(F)C(F)(F)C(F)(F)C(F)(F)C(F)(F)C(F)(F)C(F)(F)F, O=C(NCc1ncc(C(F)(F)F)cc1Cl)c1c(Cl)cccc1Cl, O=C(O)CCC(F)(F)C(F)(F)C(F)(F)C(F)(F)C(F)(F)C(F)(F)F, Oc1ccc(Cc2ccccc2O)cc1, CCCCC=O, CN(CCO)S(=O)(=O)C(F)(F)C(F)(F)C(F)(F)C(F)(F)C(F)(F)C(F)(F)C(F)(F)C(F)(F)F, COCN(COC)c1nc(N(COC)COC)nc(N(COC)COC)n1, O=C1c2ccc(O)c(O)c2C(=O)c2c(O)ccc(O)c21, O=C(O)CCC(F)(F)C(F)(F)C(F)(F)C(F)(F)C(F)(F)F, CN(Cc1cnc2nc(N)nc(N)c2n1)c1ccc(C(=O)N[C@@H](CCC(=O)O)C(=O)O)cc1, CS(=O)(=O)c1ccc([C@@H](CC2CCCC2)C(=O)Nc2cnccn2)cc1Cl, CC1=NN(c2ccccc2)C(=O)C1

AC50, active:
O=C(O)C(F)(F)OC(F)(F)C(F)(F)OC(F)(F)C(F)(F)OC(F)(F)C(F)(F)C(F)(F)C(F)(F)F 48.1 µM and 54.2 µM, O=C1NS(=O)(=O)c2ccccc21 5.01 µM, CC(C)(C)c1ccc(O)c(O)c1 20 µM, CN(C)c1ccc(C(=C2C=CC(=[N+](C)C)C=C2)c2ccccc2)cc1 0.0138 µM, OCC(F)(F)C(F)(F)C(F)(F)C(F)(F)C(F)(F)C(F)(F)C(F)(F)C(F)(F)C(F)(F)C(F)(F)C(F)(F)F 0.275 µM, O=C1OC2(c3ccccc31)c1cc(I)c(O)c(I)c1Oc1c2cc(I)c(O)c1I 12 µM, Cc1[nH]nc2c1N=C(c1ccccc1Cl)c1cc([N+](=O)[O-])ccc1N2 0.639 µM, N=C(N)c1ccc(OCCCCCOc2ccc(C(=N)N)cc2)cc1 7.2 µM, C=CC(C)(CCC=C(C)C)OC(C)=O (configuration not stated) 31 µM, CCCCCCCCCCCCCCCCCC[N+](C)(C)Cc1ccccc1 0.975 µM, CN(CCO)S(=O)(=O)C(F)(F)C(F)(F)C(F)(F)C(F)(F)C(F)(F)C(F)(F)C(F)(F)C(F)(F)F 0.243 µM, OCCN1CN(CCO)CN(CCO)C1 23.1 µM, CCCCc1oc2ccccc2c1C(=O)c1cc(I)c(OCCN(CC)CC)c(I)c1 9.72 µM, O=C(CC(=O)C(F)(F)C(F)(F)C(F)(F)F)c1cccs1 19.1 µM and 20.2 µM
